18 compounds from PubChem BioAssay (NCATS) can be followed below.

Assay [1] is described as follows: qHTS of pediatric cancer cell lines to identify multiple opportunities for drug repurposing: Primary screen for U-2 OS cells (AID 1347096). Further: nearly all actives have a fitted effect of over 50% in size. In a few lines:
(§1)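 Cells (500-1,000/well) rested 5 h, then received compounds for 48 h; metabolically active cells were measured by CellTiter-Glo luminescence. Final concentrations spanned up to 46 µM (MIPE, 11-point) or 0.59 nM-46 µM (NPC, 8-point) in primary screens, 11-point in follow-ups.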
On the technique in general: In qHTS, concentration-response curves come from the screen itself.

A short description of assay [2]: qHTS of pediatric cancer cell lines to identify multiple opportunities for drug repurposing: Primary screen for BT-12 cells (AID 1347101). Further: nearly all actives have a fitted effect of over 25% in size. Further: potency means the concentration at half of the fitted maximal effect. In a few lines:
as §1

Assay [3] in a line: qHTS of pediatric cancer cell lines to identify multiple opportunities for drug repurposing: Primary screen for control Hh wild type fibroblast cells (AID 1347106). Further: nearly all actives have a fitted effect of over 55% in size. Further: potency means the concentration at half of the fitted maximal effect. In a few lines:
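Cells (500-1,000/well) in growth media were settled 5 h at 37 degrees C, then given compounds for 48 h. Viability was read as CellTiter-Glo luminescence. Primary runs used MIPE at 11 points (0.78 nM-46 µM) and NPC at 8 points (0.59 nM-46 µM); follow-ups used 11 points.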

Assay [4] in a line: qHTS of pediatric cancer cell lines to identify multiple opportunities for drug repurposing: Primary screen for Rh30 cells (AID 1347107). Further: nearly all actives have a fitted effect of over 75% in size. Further: potency means the concentration at half of the fitted maximal effect. The method, boiled down: as §1
Assay [5] is described as follows: qHTS of pediatric cancer cell lines to identify multiple opportunities for drug repurposing: Primary screen for SK-N-SH cells (AID 1347098). Further: nearly all actives have a fitted effect of over 65% in size. Further: potency means the concentration at half of the fitted maximal effect. In a few lines: as §1
Assay [6] in a line: qHTS of pediatric cancer cell lines to identify multiple opportunities for drug repurposing: Primary screen for Rh18 cells (AID 1347102). Further: nearly all actives have a fitted effect of over 65% in size. The method, boiled down: as §1
Assay [7] can be described thus: qHTS of pediatric cancer cell lines to identify multiple opportunities for drug repurposing: Primary screen for OHS-50 cells (AID 1347103). Further: nearly all actives have a fitted effect of over 40% in size. Further: potency means the concentration at half of the fitted maximal effect. In a few lines:
as §1

The nature of assay [8]: qHTS of pediatric cancer cell lines to identify multiple opportunities for drug repurposing: Primary screen for Saos-2 cells (AID 1347097). Further: nearly all actives have a fitted effect of over 40% in size. Further: potency means the concentration at half of the fitted maximal effect. In a few lines: (§2)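 Quantitative HTS format: each compound titrated (MIPE 11 points from 0.78 nM, NPC 8 points from 0.59 nM) onto cells plated 5 hours earlier. After 48 h at 37 degrees C, CellTiter-Glo luminescence was recorded.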
The nature of assay [9]: qHTS of pediatric cancer cell lines to identify multiple opportunities for drug repurposing: Primary screen for NB1643 cells (AID 1347099). Further: nearly all actives have a fitted effect of over 50% in size. Further: potency means the concentration at half of the fitted maximal effect. The method, boiled down: as §2
A short description of assay [10]: qHTS of pediatric cancer cell lines to identify multiple opportunities for drug repurposing: Primary screen for RD cells (AID 1347104). Further: nearly all actives have a fitted effect of over 55% in size. Further: potency means the concentration at half of the fitted maximal effect. In a few lines:
as §2

A short description of assay [11]: qHTS of pediatric cancer cell lines to identify multiple opportunities for drug repurposing: Primary screen for MG 63 (6-TG R) cells (AID 1347105). Further: nearly all actives have a fitted effect of over 50% in size. Further: potency means the concentration at half of the fitted maximal effect. The method, boiled down: as §2
Assay [12] in a line: qHTS of pediatric cancer cell lines to identify multiple opportunities for drug repurposing: Primary screen for Rh41 cells (AID 1347108). Further: nearly all actives have a fitted effect of over 70% in size. Further: potency means the concentration at half of the fitted maximal effect. In a few lines: as §2
A short description of assay [13]: qHTS of pediatric cancer cell lines to identify multiple opportunities for drug repurposing: Confirmatory screen for A673 cells (AID 1347110).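 Further: cells exposed to compound for 48 h before the viability read; nearly all actives have a fitted effect of over 65% in size.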 Further: potency means the concentration at half of the fitted maximal effect. In a few lines: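 A673 cells seeded at 500-1,000 cells/well, rested 5 h, then dosed; primary MIPE 11-point (0.78 nM to 46 µM), NPC (0.59 nM to 46 µM); confirmatory 11-point. CellTiter-Glo luminescence after 48 h.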
Assay [14] is described as follows: qHTS of pediatric cancer cell lines to identify multiple opportunities for drug repurposing: Confirmatory screen for SK-N-MC cells (AID 1347111).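 Further: potency means the concentration at half of the fitted maximal effect; cells exposed to compound for 48 h before the readout; nearly all actives have a fitted effect of over 70% in size.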 The method, boiled down:
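Seed 500-1,000 cells/well; rest 5 h at 37 degrees C. Pin-transfer compounds, 11-point titration. Incubate 48 h. Add CellTiter-Glo, 15 min RT, read luminescence.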

Assay [15] is described as follows: qHTS of pediatric cancer cell lines to identify multiple opportunities for drug repurposing: Primary screen for LAN-5 cells (AID 1347100). Further: potency means the concentration at half of the fitted maximal effect. The method, boiled down:
as §1

A short description of assay [16]: qHTS of pediatric cancer cell lines to identify multiple opportunities for drug repurposing: Confirmatory screen for NB1643 cells (AID 1347109). Further: nearly all actives have a fitted effect of over 45% in size. The method, boiled down:
as §1

Assay [17] is described as follows: qHTS of pediatric cancer cell lines to identify multiple opportunities for drug repurposing: Confirmatory screen for BT-12 cells (AID 1347112). Further: nearly all actives have a fitted effect of over 55% in size. In a few lines:
as §1

Assay [18] is described as follows: qHTS of pediatric cancer cell lines to identify multiple opportunities for drug repurposing: Confirmatory screen for LAN-5 cells (AID 1347113). Further: nearly all actives have a fitted effect of over 65% in size. In a few lines:
as §1

Records with an inconclusive call do not appear. Activity calls are given as the source filed them. The call rests on the fitted dose curve; in most records, active means well fitted curve in the direction sought with a large enough effect; inconclusive means small, poorly fitted or top-dose-only effect, or another doubt; inactive means no such curve, though single readings can be large; an effect the other way counts as inactive or inconclusive.

Regarding `c1ccc2c(-c3cnn4cc(-c5ccc(N6CCNCC6)cc5)cnc34)ccnc2c1`, in [1], the Potency entry was “inactive”. Further, the Potency was 27.3 µM (active) in [2], 4.69 µM (active) in [3] and 18.7 µM (active) in assay [4].

As to `CCOC(CN1C(=O)[C@](CC(=O)Nc2ccc(C)cc2)(NC(=O)Nc2ccc(C)cc2)c2ccccc21)OCC`, the Potency entry in assay [5], in assay [6], in [3] and in assay [4] was “inactive” in each case.

Take `O=C(O)c1c(Cl)c(Cl)c(Cl)c(Cl)c1-c1c2cc(I)c(=O)c(I)c-2oc2c(I)c(O)c(I)cc12`: in assay [7], the Potency is 7.69 µM (active).

Take `CNC1CCC(N(Cc2cccc(-c3ccncc3)c2)C(=O)c2sc3c(F)ccc(F)c3c2Cl)CC1` (stereo not given): the Potency in [8] is 18.7 µM (active); in [9], 18.7 µM (active); in assay [7], 24.3 µM (active); in assay [10], 10.5 µM (active); in assay [11], 23.5 µM (active); in [12], 18.7 µM (active). For the same compound, the Potency in assay [13] was 20.8 µM (active); in [14], 11.7 µM (active).

Turning to `CC/C(=C(\c1ccccc1)c1ccc(OCCN(C)C)cc1)c1ccccc1`, the Potency is 21.1 µM (active) in assay [8], 24.4 µM (active) in assay [5], 27.6 µM (active) in assay [2] and 17.4 µM (active) in assay [7]. Also, the Potency result in assay [11], in [3], in assay [4] and in assay [12] was “inactive” in each case.

`CC(C)(C)C(=O)Oc1ccc2c(c1)nc(NC(=O)c1cccc([N+](=O)[O-])c1)n2CCCO`: the Potency result in [1], in [8], in assay [2], in assay [6], in assay [7] and in assay [10] was “inactive” in each case. In addition, the Potency entry in assay [11], in assay [3] and in [4] was “inactive” each time.

Consider `CC(C)OC(=O)C(C)(C)Oc1ccc(C(=O)c2ccc(Cl)cc2)cc1`, for which the Potency result in assay [8], in assay [5], in [15], in assay [6], in assay [10] and in assay [11] was “inactive” throughout. For the same compound, the Potency result in [3], in [4] and in assay [12] was “inactive” in each case.

For the compound `O=c1cc(-c2ccccc2)oc2cc(O)cc(O)c12`, the Potency entry in [1], in assay [8], in assay [9], in assay [2], in assay [6] and in [7] was “inactive” each time. Moreover, the Potency result in assay [10], in [3] and in assay [4] was “inactive” throughout.

`COc1ccc2cc(-c3nc(-c4ccc(S(C)=O)cc4)[nH]c3-c3ccncc3)ccc2c1` (stereo not given): the Potency result in assay [1], in assay [8], in assay [6], in [7], in assay [10] and in assay [11] was “inactive” each time. Besides, the Potency entry in assay [3], in [4] and in assay [12] was “inactive” each time.

On to `CC1CCC(C(=O)N(c2cc(C#CC(C)(C)C)sc2C(=O)O)C2CCC(O)CC2)CC1` (stereo not given), for which the Potency entry in assay [1], in [5], in assay [15], in assay [2], in assay [6] and in assay [11] was “inactive” each time. Besides, the Potency result in assay [3] was “inactive”. Besides, the Potency in assay [9] is 20.9 µM (active).

For the compound `CC[C@@H]1C=C(C)C[C@H](C)C[C@H](OC)[C@H]2O[C@@](O)(C(=O)C(=O)N3CCCC[C@@H]3C(=O)O[C@H](C(C)=C[C@@H]3CC[C@H](Cl)[C@H](OC)C3)[C@H](C)[C@@H](O)CC1=O)[C@H](C)C[C@H]2OC`, the Potency entry in assay [1], in assay [11], in assay [3], in assay [4] and in assay [13] was “inactive” in each case. The Potency in assay [8] was 9.35 µM (active); in [15], 11.8 µM (active); in assay [7], 8.63 µM (active).

Consider `O=C1NC(=O)C(=Cc2ccc3c(c2)OC(F)(F)O3)S1`, for which the Potency in [5] is 12.1 µM (active). For the same compound, the Potency result in [6], in assay [3], in assay [16], in [17] and in assay [18] was “inactive” in each case.

Regarding `O=c1cc(-c2ccccc2)oc2cc(O)c(O)c(O)c12`, the Potency in [8] was 18.7 µM (active). In addition, the Potency result in assay [9], in assay [10], in assay [11] and in assay [3] was “inactive” throughout.

With `COc1ccc2c(Oc3ccc(NC(=O)c4c(C)n(CC(C)(C)O)n(-c5ccccc5)c4=O)nc3)ccnc2c1`, the Potency result in assay [9], in assay [15], in assay [10], in [11], in assay [3] and in assay [4] was “inactive” throughout. In [7], the Potency was 5.44 µM (active).

For the compound `CCNc1cc(NC2CCC(O)CC2)nc(Nc2ccc3c(ccn3Cc3ccccc3)c2)n1` (stereo not given), the Potency in assay [2] is 27.3 µM (active). The Potency result in assay [11], in assay [3] and in [4] was “inactive” in each case.

Consider `CO[C@H]1C(=O)[C@]2(C)[C@@H](OC)C[C@H]3OC[C@@]3(OC(C)=O)[C@H]2[C@H](OC(=O)c2ccccc2)[C@]2(O)C[C@H](OC(=O)[C@H](O)[C@@H](NC(=O)OC(C)(C)C)c3ccccc3)C(C)=C1C2(C)C`, for which the Potency in assay [8] was 0.001 µM (active); in assay [15], 0.001 µM (active); in assay [7], 0.685 µM (active); in assay [13] it was 0.0059 µM (active); in assay [14] it was 0.0033 µM (active). The Potency result in assay [9], in [3], in [4] and in [18] was “inactive” throughout.

With `NC(=O)[C@@H](CCC(F)(F)F)N(Cc1ccc(-c2ncon2)cc1F)S(=O)(=O)c1ccc(Cl)cc1`, the Potency entry in [1], in assay [5], in assay [15], in assay [6] and in assay [3] was “inactive” each time. Also, in assay [9], the Potency was 23.5 µM (active).

As to `O=C1c2c(O)cc(O)cc2O[C@H](c2cc(O)c(O)c(O)c2)[C@H]1O`, the Potency result in [1], in assay [3] and in assay [4] was “inactive” throughout. Besides, the Potency in [8] is 23.5 µM (active); in assay [9], 23.5 µM (active); in [15], 26.4 µM (active).
